We go through 40 compounds from PubChem BioAssay (NCATS).

Records with an inconclusive call do not appear. Values without a mark were called inactive. Calls of active or inactive are those of the source. Calls come from the whole dose curve; as a rule, active = well fitted inhibition curve with a large enough effect; inconclusive = small, poorly fitted or top-dose-only effect; inactive = no such curve, though single readings can be large or run the other way.
% is set by controls: 0 for no effect and ±100 for the full control effect; potency is the fitted concentration of half-maximal effect.

This assay concerns the target Retinaldehyde dehydrogenase 3 (Homo sapiens) (UniProt P47895). As to the kind of experiment: qHTS for Inhibitors of the Aldehyde Dehydrogenase Family (ALDH1A3) Confirmatory screens (AID 2061311). Note: nearly all actives have a fitted effect of over 60% in size. Conditions: ALDH inhibition qHTS; series mostly up to 46 µM; activity change, negative = inhibition: at the top concentration. (In general: In qHTS, concentration-response curves come from the screen itself.)
Consider `O=C(CCc1ccccc1)Nc1ccc([C@@H](O)[C@H]2COCC(=O)N2Cc2ccncc2)cc1`, for which the “activity change, negative = inhibition” value is 0.496%.

As to `CC(=O)Nc1ccc(CN2CCCC(N3CCN(c4ccccc4)CC3)C2)cc1` (stereo not given), the outcome was inactive.

Take `Cc1cccc(-c2ccc(CN)cc2)c1`: the “activity change, negative = inhibition” value was 3.83%.

As for `CCOc1ccc(CCNC(=O)c2cc3sccc3n2CC)cc1OCC`, the “activity change, negative = inhibition” value was -29%.

Consider `Cc1cc(C)n2nc(SCC(=O)Nc3ccccc3C)nc2n1`, for which the “activity change, negative = inhibition” value was -41.6%.

Regarding `Fc1cccc(Cc2noc(-c3nc(-c4ccccc4)no3)n2)c1`, the “activity change, negative = inhibition” value is -16.8%.

Turning to `CCCOc1ccc(C(=O)Nc2ccc(NC(=O)c3cccc(Cl)c3)cc2)cc1`, the result was inactive.

`N#Cc1cccc(C(=O)Nc2ccc([C@H]3OCC(=O)N(C4CCOCC4)[C@@H]3CO)cc2)c1`: the compound was called inactive.

As to `Cc1cc2nc3n(c(=O)c2n1CC(=O)Nc1ccc(Br)cc1F)CCC3`, the “activity change, negative = inhibition” value was -4.3%.

`CCOC(=O)c1noc2ncnc(Nc3ccc(C)c(F)c3)c12`: the “activity change, negative = inhibition” value was -12.2%.

On to `CCc1nn2c(=O)c(S(=O)(=O)Nc3cccc(F)c3)c(C)nc2s1`, for which the “activity change, negative = inhibition” value was 4.3%.

With `CCOc1ccc(NC(=O)NCCCN2CCN(c3ccc(OC)cc3)CC2)cc1`, the “activity change, negative = inhibition” value is -51.7%.

In the case of `N#Cc1ccccc1NC(=O)Cn1cnc2onc(-c3cccc(F)c3)c2c1=O`, the “outcome” value is “inactive; activator”.

For the compound `COc1ccccc1-c1cc2c(nc1OC)nc(CC1CC1)n2C`, the “activity change, negative = inhibition” value is -25.2%.

Regarding `O=C(Nc1ccc([C@@H](O)[C@H]2COCC(=O)N2CCCc2ccccc2)cc1)c1ccco1`, the “activity change, negative = inhibition” value is -46.4%.

Turning to `CCn1nc(-c2cccc(-c3ccnn3C)c2)nc1N(C)C`, the compound was called inactive.

Consider `O=C(CSc1nc2c(cnn2-c2ccc(F)cc2)c(=O)[nH]1)Nc1ccc(Br)cc1`, for which the compound was called inactive.

For the compound `CCOc1cccc(CNC(=O)c2ccc(N3CCCC3)c(NC(=O)NCc3ccccc3)c2)c1`, the “activity change, negative = inhibition” value was 1.95%.

On to `O=C(O)c1ccc(Cn2c(SCc3ccc(F)cc3)nc3ccncc32)cc1`, for which the “activity change, negative = inhibition” value is -5.05%.

Consider `Cc1ccc(Oc2nc3c(c(=O)n(Cc4ccccc4Cl)c(=O)n3C)n2C)cc1C`, for which the “activity change, negative = inhibition” value is -6.92%.

Take `O=C(CN1CCN(c2ccc(Cl)cc2)CC1)Nc1ccc(F)c(F)c1`: the “activity change, negative = inhibition” value was -33%.

In the case of `c1cnc(-c2noc(-c3nc(-c4ccc5c(c4)OCO5)no3)n2)cn1`, the compound was called inactive.

Consider `O=S(=O)(c1ccccc1)c1nnn2c1nc(NC1CCCC1)c1ccccc12`, for which the “activity change, negative = inhibition” value was -33%.

`CCOc1ccc(NC(=O)C(=O)NCCc2ccccc2)cc1`: the “outcome” value is “inactive; activator”.

On to `COCCOc1ccc(C(=O)N[C@@H]2CN(C(=O)NCc3ccccc3)CCC[C@H]2O)cc1`, for which the “activity change, negative = inhibition” value was 1.57%.

Regarding `COc1ccccc1-n1c(=O)c(C(=O)NC(C)C)nc2cccnc21`, the compound was called inactive.

In the case of `CCOCc1ccccc1Nc1ncnc2onc(-c3ccc(Cl)cc3)c12`, the “activity change, negative = inhibition” value is 3.24%.

Turning to `Cc1cc2ncc(C(=O)NCCc3ccccc3F)cn2n1`, the “activity change, negative = inhibition” value is -13.1%.

As to `Fc1cccc(Cc2noc(-c3nc(-c4ccc5c(c4)OCO5)no3)n2)c1`, the “activity change, negative = inhibition” value is -2.24%.

`Cc1ccc(C(=O)c2cn(Cc3cccc(F)c3)c3nc(C)ccc3c2=O)cc1`: the “activity change, negative = inhibition” value is -9.43%.

Take `Cn1c(Oc2cccc(Cl)c2)nc2c1c(=O)n(Cc1ccccc1Cl)c(=O)n2C`: the Potency was 31.6 µM (active).

In the case of `COc1ccc(-c2ccccc2C(=O)NCc2ccccn2)nn1`, the “activity change, negative = inhibition” value is -5.34%.

Take `Cn1cc(-c2cnc(Nc3ccncc3)c3c2CCO3)cn1`: the compound was called inactive.

`CCOc1ccc(NC(=O)Nc2cc3c(cc2N2CCCCC2)n(C)c(=O)n3C)cc1`: the “activity change, negative = inhibition” value was -43.3%.

`CCc1nn2c(=O)c(S(=O)(=O)Nc3ccc(Cl)cc3)c(C)nc2s1`: the “activity change, negative = inhibition” value is -3.82%.

For `O=C(Nc1ccccc1Cl)c1nc2cccnc2n(Cc2ccccc2)c1=O`, the “activity change, negative = inhibition” value is -11%.

In the case of `OCc1ccc(-c2ccc3nnc(-c4ccccn4)n3n2)cc1`, the “activity change, negative = inhibition” value is -22.1%.

For `CCc1ccc(O)c(C(=O)c2cnc3cc(-c4ccc(C)cc4)nn3c2)c1`, the “activity change, negative = inhibition” value was -27.7%.

For the compound `COCCNC(=O)c1cc(-c2ccc(OC)cc2)nc2c1c(C)nn2-c1ccccc1`, the Potency is 25.1 µM (active).

In the case of `CCOc1ccc(NC(=O)N2CCC(CC(=O)NCc3ccccc3)C2)cc1` (stereo not given), the “activity change, negative = inhibition” value is -20.7%.
